Experimental data from PubChem BioAssay AID2073 (Sanford-Burnham Center for Chemical Genomics, 2009).
The whole screen tested about 290,000 compounds, of which about 570 (0.2%) were called active. Another 1% or so got no clear call; they are omitted. The sample holds actives, similar compounds and a random draw of the others, so the mix is not that of the screen. No stated cut-off is given here; in the data, active means inhibition mostly above about 51% (no sharp cut-off); inconclusive means no clear call, values can overlap the other calls; inactive means mostly below about 53%.

Target: Voltage-dependent N-type calcium channel subunit alpha-1B (Homo sapiens) (UniProt Q00975)
Assay: inhibitors of Mint1-CaV2.2 protein interaction, biochemical, HTRF (AID 2073)
Conditions: at 20 µM, stronger effect = higher value
[1] = measured here: average of repeat tests

Sequence of Voltage-dependent N-type calcium channel subunit alpha-1B (Homo sapiens) (Q00975 whole entry, looked up): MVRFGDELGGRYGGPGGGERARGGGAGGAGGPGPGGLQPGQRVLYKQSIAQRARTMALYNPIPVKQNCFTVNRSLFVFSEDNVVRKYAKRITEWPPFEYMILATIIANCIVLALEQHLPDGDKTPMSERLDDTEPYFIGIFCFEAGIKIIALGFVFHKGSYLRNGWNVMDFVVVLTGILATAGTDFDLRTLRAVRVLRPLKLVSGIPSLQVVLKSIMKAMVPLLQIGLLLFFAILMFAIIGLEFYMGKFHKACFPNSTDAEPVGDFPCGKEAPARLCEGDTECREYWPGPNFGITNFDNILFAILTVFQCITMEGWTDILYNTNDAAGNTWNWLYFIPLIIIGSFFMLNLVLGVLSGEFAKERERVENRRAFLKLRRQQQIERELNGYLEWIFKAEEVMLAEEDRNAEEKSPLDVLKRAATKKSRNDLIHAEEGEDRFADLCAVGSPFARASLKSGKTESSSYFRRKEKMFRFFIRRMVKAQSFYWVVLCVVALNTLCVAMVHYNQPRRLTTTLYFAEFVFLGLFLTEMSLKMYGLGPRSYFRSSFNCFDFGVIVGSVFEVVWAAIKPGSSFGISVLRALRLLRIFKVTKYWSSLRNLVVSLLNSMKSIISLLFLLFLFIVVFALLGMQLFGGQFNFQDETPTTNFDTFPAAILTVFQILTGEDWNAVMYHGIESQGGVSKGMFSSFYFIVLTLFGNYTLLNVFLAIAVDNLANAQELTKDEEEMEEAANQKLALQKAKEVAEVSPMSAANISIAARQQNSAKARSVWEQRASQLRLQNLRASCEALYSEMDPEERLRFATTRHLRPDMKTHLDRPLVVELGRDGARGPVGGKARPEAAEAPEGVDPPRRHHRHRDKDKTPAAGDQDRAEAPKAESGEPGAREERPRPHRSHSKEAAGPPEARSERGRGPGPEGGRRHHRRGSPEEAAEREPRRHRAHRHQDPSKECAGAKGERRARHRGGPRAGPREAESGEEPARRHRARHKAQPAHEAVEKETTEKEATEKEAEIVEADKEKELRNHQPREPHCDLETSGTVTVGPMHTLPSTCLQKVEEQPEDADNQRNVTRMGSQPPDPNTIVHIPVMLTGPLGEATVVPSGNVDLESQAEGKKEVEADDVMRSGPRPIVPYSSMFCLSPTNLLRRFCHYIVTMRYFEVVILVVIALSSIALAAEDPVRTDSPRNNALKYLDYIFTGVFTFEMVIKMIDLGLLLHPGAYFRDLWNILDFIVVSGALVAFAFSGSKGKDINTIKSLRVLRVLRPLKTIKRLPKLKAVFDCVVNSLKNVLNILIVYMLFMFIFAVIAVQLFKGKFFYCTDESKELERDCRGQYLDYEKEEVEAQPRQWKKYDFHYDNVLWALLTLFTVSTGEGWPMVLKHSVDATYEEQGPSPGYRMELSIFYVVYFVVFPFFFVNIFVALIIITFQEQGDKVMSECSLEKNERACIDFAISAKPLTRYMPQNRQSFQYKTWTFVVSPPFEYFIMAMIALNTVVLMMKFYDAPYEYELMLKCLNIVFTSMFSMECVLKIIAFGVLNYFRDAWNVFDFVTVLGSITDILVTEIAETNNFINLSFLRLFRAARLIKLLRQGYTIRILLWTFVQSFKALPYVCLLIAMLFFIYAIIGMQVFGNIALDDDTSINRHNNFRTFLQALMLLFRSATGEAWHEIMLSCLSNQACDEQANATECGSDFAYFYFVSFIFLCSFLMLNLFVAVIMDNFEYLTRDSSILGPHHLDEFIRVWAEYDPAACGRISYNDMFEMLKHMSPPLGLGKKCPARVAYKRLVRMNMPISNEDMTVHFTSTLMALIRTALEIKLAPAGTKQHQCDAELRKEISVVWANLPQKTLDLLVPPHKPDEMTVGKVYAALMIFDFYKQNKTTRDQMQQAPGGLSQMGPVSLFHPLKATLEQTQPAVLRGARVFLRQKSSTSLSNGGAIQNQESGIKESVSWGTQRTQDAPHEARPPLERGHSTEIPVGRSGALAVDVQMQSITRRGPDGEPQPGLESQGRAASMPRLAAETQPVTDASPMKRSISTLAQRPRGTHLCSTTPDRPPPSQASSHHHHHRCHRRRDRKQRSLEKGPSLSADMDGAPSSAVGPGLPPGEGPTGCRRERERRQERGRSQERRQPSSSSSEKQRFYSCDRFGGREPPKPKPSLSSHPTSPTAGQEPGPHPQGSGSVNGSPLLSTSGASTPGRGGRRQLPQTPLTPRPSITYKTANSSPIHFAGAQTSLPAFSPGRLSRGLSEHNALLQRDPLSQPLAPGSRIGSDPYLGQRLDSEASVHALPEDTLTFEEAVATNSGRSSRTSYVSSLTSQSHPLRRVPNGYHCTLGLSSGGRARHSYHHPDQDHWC

| Compound | inhibition | inhibition [1] |
| --- | --- | --- |
| N=C1C(c2nc3ccccc3[nH]2)=C(O)CN1NC(=O)c1c[nH]c2ccccc12 | 2.4% (inactive) | – |
| Cn1c(=O)c(C(=O)COC(=O)c2cc(-c3ccccc3)nc3ccccc23)c(N)n(Cc2ccccc2)c1=O | 26.2% (inactive) | – |
| Cc1ccc(C(=O)c2ccccc2C(=O)OCC(=O)NC(C)(C)C)cc1 | -3.7% (inactive) | – |
| CC1CN=C(Nc2cccc(S(=O)(=O)N(C)C)c2)S1 (centres undefined) | -0.9% (inactive) | – |
| O=C(/C(=N/N=C/c1ccc(O)c(O)c1O)c1ccccc1)c1ccccc1 | 66.2% (active) | – |
| CCN1C(=O)/C(=C/C=C2/Sc3ccc4ccccc4c3N2CCO)SC1=S | 74.6% (active) | – |
| O=C(/C=C/c1ccccc1)Nc1nc(-c2ccncc2)cs1 | 54.1% (active) | – |
| CCCCCCCNC(=O)CC(NS(=O)(=O)c1ccc(NC(C)=O)cc1)C(C)C (centres undefined) | 1.5% (inactive) | – |
| Cc1ccc2oc(-c3ccc(NC(=O)c4ccc5c(c4)OCO5)cc3)nc2c1 | 6.7% (inactive) | – |
| N#C/C(=C/c1ccc(N2CCOCC2)o1)c1ccc(Cl)cc1 | 51.9% (active) | – |
| O=C1/C(=C/c2ccco2)CCc2ccccc21 | 15.3% (inactive) | – |
| Cc1ccc(CNC(=O)c2ccc(S(=O)(=O)Nc3c(C)n(C)n(-c4ccccc4)c3=O)cc2)cc1 | 0.9% (inactive) | – |
| O=C1NN(c2cccc(Br)c2)C(=O)/C1=C/c1ccc(-c2cc([N+](=O)[O-])ccc2O)o1 | 61.4% (active) | – |
| Cc1oc(-c2ccc3c(c2)OCCO3)cc1C(=O)NC(CCC(=O)O)C(=O)O (centres undefined) | 20.1% (inactive) | – |
| CCc1cc2c(=O)c(-c3nc4ccccc4[nH]3)coc2c(CN2CCCCC2)c1O | 9.7% (inactive) | – |
| Clc1ccc(N=c2ssnc2Cl)nc1 | 38.2% (inactive) | – |
| COc1cc(N=c2ssnc2Cl)c(OC)cc1Cl | 46.5% (inactive) | – |
| Cc1ccc(-n2nnnc2SCc2nc3sc(C)c(C)c3c(=O)[nH]2)cc1 | 12% (inactive) | – |
| O=C(Nc1ccccc1Cl)c1ccccc1 | 23.6% (inactive) | – |
| FC(F)(F)c1ccccc1NC1=NCCC1 | 0.7% (inactive) | – |
| O=C1N=C(N2CCN(c3ccccc3)CC2)S/C1=C/c1ccco1 | -5% (inactive) | – |
| CCOC(=O)c1c(NC(=O)COC)sc(C(C)=O)c1C | 6.4% (inactive) | – |
| COc1ccc(N2C(=O)NC(=O)C2=O)cc1 | -3.9% (inactive) | – |
| O=[N+]([O-])c1ccc(O)c(C=Nc2cccc3ccccc23)c1 | -35.1% (inactive) | – |
| CC[N+](CC)(CC#Cc1ccccc1)CC(=O)c1ccc(Cl)cc1 | -0.1% (inactive) | – |

| Compound | inhibition | inhibition [1] |
| --- | --- | --- |
| c1ccc2c(c1)CCN(CCCNc1nc3ccccc3n3cnnc13)C2 | 50.8% (active) | – |
| CC(=O)Sc1nc(-c2ccccc2)[nH]c1S(=O)(=O)c1ccc(C)cc1 | 82.4% (active) | – |
| COc1ccc(NC(=O)C2=C(C)NC(=O)NC2c2ccccc2[N+](=O)[O-])cc1 (centres undefined) | -2.6% (inactive) | – |
| COCCCNC(=O)c1cc2c(-c3ccc(Cl)cc3)nn(C)c2s1 | 13% (inactive) | – |
| CS(=O)(=O)N(CC(=O)Nc1ccc2c(c1)OCCO2)Cc1ccc(Cl)cc1 | -3.3% (inactive) | – |
| CC1CN(S(=O)(=O)c2ccccc2)C(C)CN1S(=O)(=O)c1ccccc1 (centres undefined) | 2.3% (inactive) | – |
| COc1ccc(C(=O)N2CCCC(CO)(Cc3ccccc3C)C2)o1 (centres undefined) | 2.1% (inactive) | – |
| C/C(CC(=O)Nc1ccc2c(c1)OCCO2)=N\NC(=O)COc1ccccc1 | 1.2% (inactive) | – |
| O=C1NC(=Nc2ccc(Cl)cc2)/C(=C/c2ccco2)S1 | 55.3% (active) | – |
| Cc1ccc(/C=C2\SC(=S)N(/N=C/c3cc([N+](=O)[O-])ccc3O)C2=O)o1 | 73.2% (active) | – |
| O=C1NN(c2ccccc2)C(=O)/C1=C\c1ccc(-c2cc([N+](=O)[O-])ccc2O)o1 | 31.4% (inactive) | – |
| O=C(N/N=C/c1ccccc1)c1ccc(CN2C(=O)c3cccc4cccc2c34)cc1 | 36.4% (inactive) | – |
| CN1CCN(c2ccccc2NC(=O)c2ccc3c(c2)OCCO3)CC1 | 8.9% (inactive) | – |
| Cc1ccc(NC(=O)Cn2nnc(C(=O)NCc3ccc4c(c3)OCO4)c2N)cc1 | 9.7% (inactive) | – |
| CCn1c(=O)cc(OCC(=O)Nc2ccc3c(c2)OCCO3)c2ccccc21 | 21.8% (inactive) | – |
| CCCCc1cc(=O)oc2cc(OCC(=O)N3CCC(C(N)=O)CC3)ccc12 | 8.7% (inactive) | – |
| O=C(CN1CCCCCC1=O)N1CCN(S(=O)(=O)c2cccs2)CC1 | 14.5% (inactive) | – |
| O=[N+]([O-])C(=c1ccc2c(c1)N1C3=C(CCCC3)CC3CCCCC31N=2)[N+](=O)[O-] (centres undefined) | 51.6% (active) | 92.8% |
| O=C(CSc1cccc2cccnc12)Nc1ccccc1F | 12.1% (inactive) | – |
| CCC1(C)Cc2nc3sc(C(=O)O)c(N)c3cc2CO1 (centres undefined) | 23.8% (inactive) | – |
| COc1ccc(OC)c(NC(=O)CCC(=O)N(Cc2ccc(OC)c(OC)c2)c2nccs2)c1 | 0.5% (inactive) | – |
| Cc1cc(Cl)c(OCCOCCN2CCCCC2)c(Br)c1 | -0.3% (inactive) | – |
| O=C1NC(=S)S/C1=C/c1ccc(N2CCOCC2)o1 | 32.5% (inactive) | – |
| Fc1cccc2sc(Nc3nnc(-c4ccccc4)o3)nc12 | 38.5% (inactive) | – |
| COc1ccc(C(=O)Nc2ccc(CN3CCOCC3)cc2)cc1Br | 3% (inactive) | – |

| Compound | inhibition | inhibition [1] |
| --- | --- | --- |
| COc1ccc(Cl)cc1NC(=O)c1ccc2c(SCC(=O)O)c3c(nc2c1)CCCC3 | 12.3% (inactive) | – |
| O=C(N/N=C/c1ccc([N+](=O)[O-])o1)c1cc(-c2ccc(-c3ccccc3)cc2)nc2ccccc12 | 59.1% (active) | – |
| Cc1cccc(C=Nc2ccc3c4c(cccc24)CC3)c1O | 7.8% (inactive) | – |
| CCOC(=O)c1sc(NC(=O)CCCCCN2C(=O)c3cccc4cccc(c34)C2=O)nc1C | 52.5% (active) | – |
| CC1=CC(=O)c2c(O)ccc(O)c2C1=O | 85.1% (active) | – |
| COc1ccc2c(c1)CCc1cc(C(=O)N3CCN(c4ccc(N5CCOCC5)nn4)CC3)sc1-2 | 13.6% (inactive) | – |
| COc1ccc(C(=O)/C=C/C(=O)N(CC(=O)NC2CCCCC2)Cc2ccc(F)cc2)c(O)c1 | 37.7% (inactive) | – |
| COc1ccc2nc3ccccc3nc2c1 | 23.5% (inactive) | – |
| Cn1c(=S)[nH]c(=O)c2ncc(=O)[nH]c21 | -1.9% (inactive) | – |
| O=[N+]([O-])c1ccc(-c2cnc3ccccc3n2)cc1 | 6.2% (inactive) | – |
| Cc1cc(C)cc(C(N)=Nc2cccc(C#N)c2)c1 | 4.9% (inactive) | – |
| COCCNC(=O)C(c1ccc(OC)cc1)N(CCOC)C(=O)CCC(=O)Nc1nccs1 (centres undefined) | -3.6% (inactive) | – |
| Cc1ccc(S(=O)(=O)N2CCN(C(=O)c3ccc(Cl)nc3)CC2)cc1 | 3% (inactive) | – |
| COc1cc(/C=N/N=C(/C(=O)c2ccccc2)c2ccccc2)cc(OC)c1O | -2.5% (inactive) | – |
| O=S(=O)(Nc1cc(Sc2cccc3cccnc23)c(O)c2ccccc12)c1ccc(F)cc1 | -17% (inactive) | – |
| O=C(Nc1cccc(NC(=O)c2sc3ccccc3c2Cl)c1)c1ccco1 | 12.7% (inactive) | – |
| CCOC(=O)c1c(N2C(=O)C3CC(C)=C(C)CC3C2=O)sc(C)c1C (centres undefined) | -2.7% (inactive) | – |
| O=C(Cn1c(-c2ccco2)nc2ccccc21)N1CCCCC1 | -14.9% (inactive) | – |
| COc1cc(CNCCO)cc(Br)c1OCc1cccs1 | -3.4% (inactive) | – |
| O=C(/C=C\c1ccco1)Nc1nc(-c2ccccc2)cs1 | 0% (inactive) | – |
| Oc1c(C=Nc2ccccc2)sc(=S)n1Cc1ccccc1 | -4.9% (inactive) | – |
| O=C(Nc1ccc(S(=O)(=O)N2CCOCC2)cc1)c1ccc(S(=O)(=O)N2CCOCC2)cc1 | 7.3% (inactive) | – |
| CCOC(=O)CNc1nc(Cl)nc(N2CCCCC2)n1 | 6.2% (inactive) | – |
| COC(=O)c1ccccc1NC(=O)COc1ccc(S(=O)(=O)N2CCCC2)cc1C | 6.4% (inactive) | – |
| CC(/C=N/NC(=O)c1cc(-c2ccccc2)nc2ccccc12)=C\c1ccco1 | 52.6% (active) | – |

| Compound | inhibition | inhibition [1] |
| --- | --- | --- |
| NS(=O)(=O)c1ccc(NCc2c(F)cccc2Cl)cc1 | -1.1% (inactive) | – |
| COc1cccc2[nH]c3ccccc3c(=O)c12 | 30.8% (inactive) | – |
| Clc1ccccc1-c1nnc2sc(-c3ccc(Br)o3)nn12 | -3.6% (inactive) | – |
| Cc1nc2c(c(=O)n1Cc1ccco1)c1nc3ccccc3nc1n2Cc1ccccc1 | 50.6% (active) | – |
| COC(=O)c1sc2ccccc2c1NC(=O)c1ccc(S(=O)(=O)N2CCCCC2C)cc1 (centres undefined) | -0.4% (inactive) | – |
| CCOC(=O)c1cn2nc(Oc3cccc(F)c3)ccc2n1 | 4.6% (inactive) | – |
| CCOC(=O)c1ccc(N=c2scc(C)n2CC)cc1 | 3.7% (inactive) | – |
| COc1ccc(-n2nc(C(=O)NCC(=O)NCc3ccc(F)cc3)c3ccccc3c2=O)cc1 | 8.9% (inactive) | – |
| CCOC(=O)CSc1nnc(-c2cccnc2)n1C | 0.8% (inactive) | – |
| CCCCCCc1ccc(N2C[C@H](CCCCC)[C@@H](CC(=O)NCc3ccc(OC)cc3)C2=O)cc1 | 10.1% (inactive) | – |
| N#CC1(C#N)[C@@H](C(=O)C23CC4CC(CC(C4)C2)C3)C12CCOCC2 | 0% (inactive) | – |
| O=C1/C(=C/c2ccco2)Cc2ccccc21 | 11.1% (inactive) | – |
| COc1ccc(-c2nn(-c3ccccc3)cc2/C=C(\C#N)C(N)=O)cc1[N+](=O)[O-] | 43.3% (inactive) | – |
| COc1ccc(-c2csc(NC(=O)CN3C(=O)CCC3=O)n2)c(OC)c1 | 6.5% (inactive) | – |
| Cc1[nH]c2ccccc2c1/C=N/Nc1nncn1N | -14.7% (inactive) | – |
| CN(CCOc1ccc(Cl)cc1)Cc1cccc(S(=O)(=O)N(C)C)c1 | -2.1% (inactive) | – |
| O=C(/C=C/c1ccc(Br)o1)NCc1ccccc1 | 76.8% (inactive) | 13.4% |
| CCOC(=O)C1CCCN(C(=O)CC(C)c2ccccc2)C1 (centres undefined) | -3.1% (inactive) | – |
| Clc1cccc(Cl)c1CNc1ccc(N2CCCC2)cc1 | 31.8% (inactive) | – |
| CCc1ccccc1NS(=O)(=O)c1cccc2nsnc12 | 4.2% (inactive) | – |
| COc1ccccc1NC(=O)C1=C(C)NC(=O)NC1c1ccccc1F (centres undefined) | 6.4% (inactive) | – |
| Cc1ccc(/C=C/C2=Cc3c(sc(NC(=O)CSc4n[nH]c(N)n4)c3C#N)C(C)(C)C2)o1 | 61.1% (active) | – |
